According to PubChem BioAssay (NCI):
This is part of a sample that, as a whole, favours compounds with a hit. Of some 83,000 tested, about 20% had one in any assay.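 A percent growth of 40 corresponds to 60% growth inhibition; 0 means no net growth; -100 means all cells died. Active threshold: below 10.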 Values without a mark were called inactive. Active and inactive are the calls of the source.

Tests used:
Experiment in all cases: NCI-60 one-dose screen, 48 h (100 = growth as untreated, 0 = no growth, -100 = all killed)
Conditions in all cases: 10 µM unless noted
NCI-H23 lung = system: NCI-H23 lung
NCI-H226 lung = system: NCI-H226 lung
NCI-H322M lung = system: NCI-H322M lung
HOP-62 NSCLC = system: HOP-62 NSCLC
NCI-H460 lung = system: NCI-H460 lung
HOP-92 NSCLC = system: HOP-92 NSCLC
NCI-H522 lung = system: NCI-H522 lung
A549/ATCC NSCLC = system: A549/ATCC NSCLC
786-0 renal = system: 786-0 renal
COLO 205 colon = system: COLO 205 colon

For `COc1cc2c(c(OC)c1OC)C(=O)CC(c1cccc(C(=O)Nc3ccccc3Br)c1)O2` (stereo not drawn), the growth (NCI-H23 lung) was 102%, the growth (NCI-H226 lung) was 86% and the growth (NCI-H322M lung) was 98.1%. The growth (HOP-62 NSCLC) was 97.1%, the growth (NCI-H460 lung) was 110% and the growth (HOP-92 NSCLC) was 68.4%. For the same molecule, the growth (NCI-H522 lung) was 69.9%, the growth (A549/ATCC NSCLC) was 97.8% and the growth (786-0 renal) was 88%. For the same molecule, the growth (COLO 205 colon) was 95.4%.

With `CC(C)C1C2=C(NCCN1C(=O)c1ccncc1)C(C)(C)N(Cc1ccccc1)C2=O` (stereo not drawn) the growth (NCI-H23 lung) was 99.6%, the growth (NCI-H226 lung) was 107% and the growth (NCI-H322M lung) was 110%. It also gave a growth (HOP-62 NSCLC) of 103%, a growth (NCI-H460 lung) of 116% and a growth (HOP-92 NSCLC) of 103%. It also gave a growth (A549/ATCC NSCLC) of 95.2%, a growth (786-0 renal) of 105% and a growth (COLO 205 colon) of 109%.

`O=C(NC1CCC(Br)CC1)C1CCCC(S(=O)(=O)NC2CCCCC2)C1` (stereo not drawn) was tested, and the growth (NCI-H23 lung) was -3.95% [25 µM] (active), the growth (NCI-H226 lung) was 19.7% [25 µM] and the growth (NCI-H322M lung) was 41.9% [25 µM]. For the same molecule, the growth (HOP-62 NSCLC) was 13.8% [25 µM], the growth (NCI-H460 lung) was 14.1% [25 µM] and the growth (HOP-92 NSCLC) was -15.2% [25 µM] (active). The growth (A549/ATCC NSCLC) was 10.4% [25 µM], the growth (786-0 renal) was 36% [25 µM] and the growth (COLO 205 colon) was 13% [25 µM].

With `Nc1c(C(=O)Nc2cccc3ncccc23)sc2nc3c(cc12)CN(Cc1ccccc1)CC3` the growth (NCI-H23 lung) was 67.7%, the growth (NCI-H226 lung) was 77.2% and the growth (NCI-H322M lung) was 83%. The growth (HOP-62 NSCLC) was 73.1%, the growth (NCI-H460 lung) was 84.3% and the growth (HOP-92 NSCLC) was 74.1%. It also gave a growth (NCI-H522 lung) of 55.8%, a growth (A549/ATCC NSCLC) of 90.3% and a growth (786-0 renal) of 88.1%. The growth (COLO 205 colon) was 112%.

Work on `O=C(Cn1nc(-c2cccc3ccccc23)ccc1=O)NCc1cccc(Cl)c1` yielded a growth (NCI-H23 lung) of 45.2% [50 µM], a growth (NCI-H226 lung) of 38.2% [50 µM] and a growth (NCI-H322M lung) of 70.4% [50 µM]. The growth (HOP-62 NSCLC) was 72.2% [50 µM], the growth (NCI-H460 lung) was 32.2% [50 µM] and the growth (HOP-92 NSCLC) was 26.3% [50 µM]. The growth (NCI-H522 lung) was 17.1% [50 µM], the growth (A549/ATCC NSCLC) was 28.5% [50 µM] and the growth (786-0 renal) was 37.7% [50 µM]. The growth (COLO 205 colon) was 37.3% [50 µM].

With `Clc1cccc(C2Cc3cnccc3-c3[nH]c4ccncc4c32)c1` (stereo not drawn) the growth (NCI-H23 lung) was 35%, the growth (NCI-H226 lung) was 52.1% and the growth (NCI-H322M lung) was 73.2%. For the same molecule, the growth (HOP-62 NSCLC) was 67.3%, the growth (NCI-H460 lung) was 19.1% and the growth (HOP-92 NSCLC) was 39.1%. It also gave a growth (NCI-H522 lung) of 51.9%, a growth (A549/ATCC NSCLC) of 42.9% and a growth (786-0 renal) of 59.7%. The growth (COLO 205 colon) was 23.4%.

In the case of `CNC(=O)c1cc(Oc2ccc3c(c2)sc2nc(-c4cc(C(F)(F)F)cc(C(F)(F)F)c4)cn23)ccn1`, the growth (NCI-H23 lung) is reported as 44.8%, the growth (NCI-H226 lung) is reported as 26.8% and the growth (NCI-H322M lung) is reported as 89.8%. The growth (HOP-62 NSCLC) was 25.4%, the growth (NCI-H460 lung) was 38.3% and the growth (HOP-92 NSCLC) was 27%. For the same molecule, the growth (A549/ATCC NSCLC) was 39.5%, the growth (786-0 renal) was 61.3% and the growth (COLO 205 colon) was 55.3%.

In the case of `C(=C(\C1=NCCN1)n1ccc2ccccc21)/c1ccccc1`, the growth (NCI-H23 lung) is reported as 97%, the growth (NCI-H226 lung) is reported as 93.5% and the growth (NCI-H322M lung) is reported as 97.7%. The growth (HOP-62 NSCLC) was 96.3%, the growth (NCI-H460 lung) was 101% and the growth (HOP-92 NSCLC) was 78.7%. The growth (A549/ATCC NSCLC) was 99.9%, the growth (786-0 renal) was 98.3% and the growth (COLO 205 colon) was 107%.

`O=C1C=C(SCCO)C(=O)c2ccccc21` was tested, and the growth (NCI-H23 lung) was -39% (active), the growth (NCI-H226 lung) was 95.6% and the growth (NCI-H322M lung) was 69.6%. For the same molecule, the growth (HOP-62 NSCLC) was -46.9% (active), the growth (NCI-H460 lung) was 9.52% (active) and the growth (HOP-92 NSCLC) was 94.3%. The growth (NCI-H522 lung) was 21.6%, the growth (A549/ATCC NSCLC) was 68.1% and the growth (786-0 renal) was 70.3%. The growth (COLO 205 colon) was 76.3%.

`COc1ccc(/C=C(/C(=O)N2CCNCC2)c2cc(OC)c(OC)c(OC)c2)cc1O` showed a growth (NCI-H23 lung) of 49.9%, a growth (NCI-H226 lung) of 88.7% and a growth (NCI-H322M lung) of 50%. For the same molecule, the growth (HOP-62 NSCLC) was 56.4%, the growth (NCI-H460 lung) was 37.6% and the growth (HOP-92 NSCLC) was 48.7%. For the same molecule, the growth (A549/ATCC NSCLC) was 41.6%, the growth (786-0 renal) was 95.5% and the growth (COLO 205 colon) was 25.9%.

With `O=C1Nc2ccccc2/C1=N/N1C(=O)CN(CCCl)C1=O` the growth (NCI-H23 lung) was 100%, the growth (NCI-H226 lung) was 95.1% and the growth (NCI-H322M lung) was 101%. The growth (HOP-62 NSCLC) was 97.5%, the growth (HOP-92 NSCLC) was 110% and the growth (NCI-H522 lung) was 89.7%. The growth (A549/ATCC NSCLC) was 104%, the growth (786-0 renal) was 101% and the growth (COLO 205 colon) was 112%.

In the case of `C#CCOc1cccc(Nc2ncnc3c2ncn3C2CCN(C(=O)CCl)C2)c1` (stereo not drawn), the growth (NCI-H23 lung) is reported as -23.1% (active), the growth (NCI-H226 lung) is reported as 1.03% (active) and the growth (NCI-H322M lung) is reported as 87.2%. The growth (HOP-62 NSCLC) was 1.84% (active), the growth (HOP-92 NSCLC) was -84.5% (active) and the growth (NCI-H522 lung) was -61.3% (active). The growth (A549/ATCC NSCLC) was 54.6%, the growth (786-0 renal) was -72.4% (active) and the growth (COLO 205 colon) was -72.5% (active).
